# Reference: the supplement of paper PMC9177965
# Where “and” joins values, the source holds several entries; their conditions need not be identical. Identical values can stand only once.
# Tests used:
# [1] = tested on: HT29 RNF43 G659fs (RNF43 659mut, CRISPR-edited); assay: cell viability activity relative to DMSO (negative = inhibition); higher = more viable cells (less growth inhibition); settings: 5 µM; 96 h
# Experimental: (§1)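 Broad Repurposing Library primary screen at a single dose of 5 uM. HT29 sg-Ctrl and HT29 RNF43 G659fs CRISPR-edited isogenic cells were seeded at 2500 cells/well in 384-well plates in duplicate and treated for 96 h. Viability was read by CellTiter-Glo and reported as % activity relative to DMSO, with MG132 as the positive control (negative = growth inhibition).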
# [2] = tested on: HT29 sg-Ctrl (RNF43 wildtype); assay: as above; settings: 5 µM; 96 h
# Experimental: as §1
smiles,measurement,setting,value
CCCCC/N=c1\ccn(Cc2ccccc2)c2ccccc12,cell viability activity,[1],-62.5%
same,cell viability activity,[2],-45.4%
CC[C@@H]1C(=O)N(C)c2cnc(Nc3ccc(C(=O)N[C@H]4CC[C@H](N5CCN(CC6CC6)CC5)CC4)cc3OC)nc2N1C(C)C,cell viability activity,[1],-66.4%
same,cell viability activity,[2],-77.9%
O=C(O)c1ccc[n+]([O-])c1,cell viability activity,[1],-66%
same,cell viability activity,[2],-67.1%
NC(=O)c1cnc(N[C@@H]2CCCC[C@@H]2N)nc1Nc1cccc(-n2nccn2)c1,cell viability activity,[1],-35.6% and -40.3%
same,cell viability activity,[2],-34.2% and -41.6%
O=C1c2c(O)ccc(O)c2C(=O)c2c(NCCNCCO)ccc(NCCNCCO)c21,cell viability activity,[1],-100%
same,cell viability activity,[2],-99.7%
CN(Cc1cnc2nc(N)nc(N)c2n1)c1ccc(C(=O)N[C@@H](CCC(=O)O)C(=O)O)cc1,cell viability activity,[1],-67.9%
same,cell viability activity,[2],-66%
Cc1nc(=O)c2cc(CN(C)c3ccc(C(=O)N[C@@H](CCC(=O)O)C(=O)O)s3)ccc2[nH]1,cell viability activity,[1],-60.2%
same,cell viability activity,[2],-60.9%
COc1cc(OCc2cccc(-c3ccccc3)c2C)cc(OC)c1CN1CCCC[C@H]1C(=O)O,cell viability activity,[1],-24.2%
same,cell viability activity,[2],-3.46%
Cc1nc(Nc2n[nH]c3c2CN(C(=O)N[C@H](CN(C)C)c2ccccc2)C3(C)C)c2sccc2n1,cell viability activity,[1],-73.8%
same,cell viability activity,[2],-79.1%
CCc1c2c(nc3ccc(O)cc13)-c1cc3c(c(=O)n1C2)COC(=O)[C@]3(O)CC,cell viability activity,[1],-84%
same,cell viability activity,[2],-63.3%
Cc1nc(Nc2ncc(C(=O)Nc3c(C)cccc3Cl)s2)cc(N2CCN(CCO)CC2)n1,cell viability activity,[1],-65.9%
same,cell viability activity,[2],-60.3%
CC1(C)CC(=O)c2c(C(F)(F)F)nn(-c3ccc(C(N)=O)c(N[C@H]4CC[C@H](O)CC4)c3)c2C1,cell viability activity,[1],-86.4%
same,cell viability activity,[2],-78.4%
CC(C)CCN1c2nc(Nc3cc(F)c(O)c(F)c3)ncc2N(C)C(=O)C1C (stereo not drawn),cell viability activity,[1],-29.4%
same,cell viability activity,[2],4.41%
Cc1ncc(-c2ccnc(Nc3ccc(S(C)(=O)=O)cc3)n2)n1C(C)C,cell viability activity,[1],-91.5%
same,cell viability activity,[2],-87.7%
COc1cccc(OCCCN)c1-c1cc(Nc2cnc(C#N)cn2)n[nH]1,cell viability activity,[1],-78.2%
same,cell viability activity,[2],-86.9%
C[C@H]1O[C@@H](O[C@H]2CC[C@@]3(C)[C@H](CC[C@@H]4[C@@H]3C[C@@H](O)[C@]3(C)[C@@H](C5=CC(=O)OC5)CC[C@]43O)C2)C[C@H](O)[C@@H]1O[C@H]1C[C@H](O)[C@H](O[C@H]2C[C@H](O)[C@H](O[C@@H]3O[C@H](CO)[C@@H](O)[C@H](O)[C@H]3O)[C@@H](C)O2)[C@@H](C)O1,cell viability activity,[1],-90.5%
same,cell viability activity,[2],-91.5%
O=C1/C(=C/c2ccccc2)C(NC2CCCCC2)c2ccccc21 (stereo not drawn),cell viability activity,[1],-91.7%
same,cell viability activity,[2],-74.6%
CCN(CC)CCNC(=O)c1c(C)[nH]c(/C=C2\C(=O)Nc3ccc(F)cc32)c1C,cell viability activity,[1],-99.7%
same,cell viability activity,[2],-99.2%
CC(C)[C@H](C(=O)Nc1ccc(C(=O)NO)cc1)c1ccccc1,cell viability activity,[1],-95%
same,cell viability activity,[2],-89.9%
CN(NC(=O)CC(=O)NN(C)C(=S)c1ccccc1)C(=S)c1ccccc1,cell viability activity,[1],-30.6%
same,cell viability activity,[2],-15.3%
CC1(COc2ccc3c(c2)ncn3-c2ccc3cccc(N4CCC(N)CC4)c3n2)COC1,cell viability activity,[1],-98.3%
same,cell viability activity,[2],-98%
c1ccc2c(CCNc3ccc(Nc4ccncc4)cc3)c[nH]c2c1,cell viability activity,[1],-93.4%
same,cell viability activity,[2],-90.3%
CC(=O)c1ccc2c(c1)[C@@H]1C=CC[C@@H]1[C@H](c1cc3c(cc1Br)OCO3)N2,cell viability activity,[1],-69.9%
same,cell viability activity,[2],-56.9%
Cc1ccc(C(=O)Nc2ccc(CN3CCN(C)CC3)c(C(F)(F)F)c2)cc1C#Cc1cnc2[nH]ncc2c1,cell viability activity,[1],-96.2%
same,cell viability activity,[2],-94%
NC(=S)N/N=C/c1ncccc1N,cell viability activity,[1],-58.9%
same,cell viability activity,[2],-69.1%
COc1cccc2c1C(=O)c1c(O)c3c(c(O)c1C2=O)C[C@@](O)(C(=O)CO)C[C@@H]3O[C@H]1C[C@H](N)[C@@H](O)[C@H](C)O1,cell viability activity,[1],-93.5%
same,cell viability activity,[2],-76.5%
CCC(=O)N1CCN(c2ccc(-n3c(=O)ccc4cnc5ccc(-c6cnc7ccccc7c6)cc5c43)cc2C(F)(F)F)CC1,cell viability activity,[1],-56.6%
same,cell viability activity,[2],-34.6%
C/C(=N\NC(=S)N1CCC1)c1ccccn1,cell viability activity,[1],-82.2%
same,cell viability activity,[2],-88.9%
C=C1C(=O)O[C@H]2[C@H]1CC/C(C)=C/CC[C@@]1(C)O[C@@H]21,cell viability activity,[1],-28.1%
same,cell viability activity,[2],-6.73%
CNc1nc(-c2ccc3c(N)n[nH]c3c2)cc(N2C[C@@H](C(=O)NC3CCCCC3)CC[C@H]2C)n1,cell viability activity,[1],-31.4%
same,cell viability activity,[2],-23%
Fc1cc(-c2cccc3ncc(-c4cnn(C5CCNCC5)c4)nc23)cc(F)c1CN1CCOCC1,cell viability activity,[1],-93.7%
same,cell viability activity,[2],-92.4%
COC(=O)Nc1nc2cc(C(=O)c3cccs3)ccc2[nH]1,cell viability activity,[1],-64.5%
same,cell viability activity,[2],-78.3%
CN1CCCN=C1COC(=O)C(O)(c1ccccc1)C1CCCCC1 (stereo not drawn),cell viability activity,[1],-55.3%
same,cell viability activity,[2],-50.3%
C[C@@H](C(=O)O)c1ccc(-c2ccccc2)c(F)c1,cell viability activity,[1],-68.9%
same,cell viability activity,[2],-70.3%
